40 compounds from PubChem BioAssay (NCI) can be followed below.

Structures are written as SMILES. Compounds without any hit were thinned out: in the full panel of roughly 83,000, 20% have a hit.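 Percent growth is the endpoint: 0 to 100 indicates growth inhibition (40 means 60% inhibition), 0 means no net growth, and negative values indicate cell death.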 Activity calls are given as the source filed them.

For the assay, the system named is TK-10 renal. Briefly: NCI-60 one-dose screen, 48 h (100 = growth as untreated, 0 = no growth, -100 = all killed). Conditions: 10 µM unless noted. The method, then: Growth inhibition of the TK-10 human tumor cell line is measured as a screen for anti-cancer activity. Cells are grown in 96 well plates and exposed to the test compound for 48 hours. Compounds are tested at a single concentration, which is 10^-5 M for most compounds. The reported endpoint is percent growth (GI% or GIPRCNT), where numbers from 0 - 100% represent growth inhibition, and numbers from -100% - 0 represent cell death. For example, a value of 40 represents 60% growth inhibition. A value of 0 means no net growth occurred over the course of the experiment. A value of -40 indicates 40% of cells at the beginning of the experiment died by the end of the experiment. A value of -100 means all cells are dead at the end of the experiment.
NCI-60 Human Tumor Cell Lines Screen was performed using the standard one-dose NCI protocol, which is described in more detail at https://dtp.cancer.gov/discovery_development/nci-60/default.htm.
Compounds with GIPRCNT values below 10 were considered active. Activity score was based on GIPRCNT using the following formula: […]
Score is 0 for GIPRCNT values of 100 or above, 50 for GIPRCNT values of 0, and 100 for GIPRCNT values of -100.
Consider `COc1ccc(-c2nc3ncccn3c2-c2nc3ccc(Br)cc3[nH]2)cc1`, for which the growth is 101% (inactive).

As to `COC(=O)[C@]12CC[C@@H](C)[C@H](C)[C@@H]1C1=CC(=O)[C@@H]3[C@@]4(C)C[C@@H](OC(C)=O)[C@H](OC(C)=O)[C@@](C)(COC(C)=O)[C@@H]4C(=O)C[C@@]3(C)[C@]1(C)CC2`, the growth is 74% (inactive).

Consider `c1ccc(C2Cc3ccccc3C2=NC2CCCCC2)cc1` (stereo not given), for which the growth was 103% (inactive).

`C=C1C(=O)O[C@H]2[C@H]1CC/C(COC(=O)N[C@H](Cc1c[nH]c3ccccc13)C(=O)OC)=C\CC[C@@]1(C)O[C@@H]21`: the growth is 25.8% (inactive).

For the compound `COC(=O)CNc1nc(N(C)O)nc(N(C)O)n1`, the growth was 49.6% (inactive).

Take `Nc1c(C(=O)Nc2c(Cl)cccc2Cl)sc2nc3c(cc12)C(=O)CCC3`: the growth was 59.5% (inactive).

`C#Cc1cc2c(N)c(C(=O)c3cc(OC)c(OC)c(OC)c3)[nH]c2cc1OC`: the growth is 58.6% (inactive).

Turning to `C=C(C)[C@@H]1CC[C@]2(C(=O)O)CC[C@]3(C)[C@H](CC[C@@H]4[C@@]5(C)C/C(=C/c6cccc(I)c6)C(=O)C(C)(C)[C@@H]5CC[C@]43C)[C@@H]12`, the growth was 29.6% (inactive).

Take `COc1ccc(/C=C/C(=O)NCCO)cc1`: the growth was 92% (inactive).

For the compound `O=c1c(CNc2ccc(S(=O)(=O)Nc3nccs3)cc2)coc2ccccc12`, the growth is 103% (inactive).

On to `COC(=O)[C@]12CC[C@@H](C)[C@H](C)[C@@H]1C1=CC(=O)[C@@H]3[C@@]4(C)C[C@@H](O)[C@H](O)[C@@]5(C)COC(=C45)C[C@@]3(C)[C@]1(C)CC2`, for which the growth was 83.3% (inactive).

On to `CCCNc1nc(N(C)O)nc(N(C)O)n1`, for which the growth was 65.1% (inactive).

As for `CCc1ccc(-c2ccc(Nc3ccccc3)nn2)cc1S(N)(=O)=O`, the growth is 116% (inactive).

Regarding `O=C1C=Cc2ncccc2C1=O`, the growth was 111% (inactive).

Regarding `COc1ccc(C2=NN(c3nc(-c4ccc(OC)cc4)c(C#N)c(=O)n3C)C(=O)CC2)cc1`, the growth was 107% (inactive).

As to `CCCCn1c(-c2ccc(O)cc2)cn2c3c(=O)[nH]c(=O)n(C)c3nc12`, the growth is 86.7% (inactive).

Regarding `COCCNC1=C(Cl)C(=O)c2ccccc2C1=O`, the growth was 138% (inactive).

Regarding `Cc1ccc(Cc2cnc(NC(=O)/C=C/c3cccc(C)c3)s2)cc1`, the growth was 28.3% (inactive).

Take `COC(c1ccccc1)(c1ccccc1)c1ccccc1`: the growth is 123% (inactive).

As for `Fc1cccc(-c2[nH]nc3nc(Nc4cccnc4)sc23)c1`, the growth is 77.3% (inactive).

As to `O=C1C(Cl)=C(Nc2ccc(S(=O)(=O)c3ccc(NC4=C(Cl)C(=O)c5ccccc5C4=O)cc3)cc2)C(=O)c2ccccc21`, the growth was -58.7% (active).

On to `C#Cc1cccc(NC(=O)C2CCCN(C(=O)CCl)C2)c1` (stereo not given), for which the growth was 98.9% [8.25 µM] (inactive).

For `COc1ccc(-c2n/c(=C\c3c(O)[nH]c4ccc(OC)cc34)cc3c2=Nc2ccccc2-3)cc1`, the growth was -10.8% (active).

As to `NCCNc1nc(-c2ccccc2)nc2nc(-c3ccccc3)oc12`, the growth is 119% (inactive).

With `Cc1ccsc1-c1ccc2c(c1)COC2(CCCN(C)C)c1ccc(F)cc1` (stereo not given), the growth was 73.7% (inactive).

For `Cn1cccc1/C=C1/SC(=S)N(CCc2ccc(O)cc2)C1=O`, the growth is 110% (inactive).

As for `Nc1ccc(Br)cn1`, the growth is 107% (inactive).

As to `CCC(=O)c1c(C)[nH]c(C)c1C`, the growth is 99.4% (inactive).

`COc1cc2[nH]c(C(=O)c3cc(OC)c(OC)c(OC)c3)c(N)c2cc1C#CCO`: the growth is 66.2% (inactive).

As for `NC(=O)NCC1CCCCC1`, the growth is 95.5% (inactive).

Consider `OCCNc1nc(Nc2ccc(Cl)c(Cl)c2)nc2ccccc12`, for which the growth is 50% (inactive).

In the case of `O=S(=O)(NCCNc1cc(-c2cn(-c3ccccc3)nc2-c2cccc(O)c2)ccn1)c1ccc(Cl)cc1`, the growth was 50.5% (inactive).

On to `OCC12CCCC(CO)(COC1)C2O` (stereo not given), for which the growth was 113% (inactive).

`Nc1c(C(=O)Nc2c(Cl)cccc2Cl)sc2nc3c(cc12)CCCC3`: the growth was 90.2% (inactive).

As to `Fc1ccc2c(c1)c(-c1nc(-c3c[nH]c4ncccc34)cs1)cn2CCCN1CCCCC1`, the growth was 107% (inactive).

As to `CC(=O)c1c(C)[nH]c(-c2nc3ccc(N4CCN(C)CC4)cc3[nH]2)c1-c1ccc2c(c1)OCCO2`, the growth was 1.44% (active).

For the compound `N#C/C(=C\c1ccc(-c2cccc(C(F)(F)F)c2)o1)c1nc(-c2ccco2)cs1`, the growth was 49.1% (inactive).

Take `O=C1C(=O)c2ccccc2C(O)=C1CCCc1ccc(C2CCCCC2)cc1`: the growth was 52.5% (inactive).

In the case of `COc1cc2ncnc(Nc3ccc(OCc4cccc(F)c4)c(Cl)c3)c2cc1NC(=O)C1CCCC1`, the growth is 18.4% (inactive).

With `Clc1ccc2[nH]cc(-c3nc(-c4c[nH]c5ncccc45)cs3)c2c1`, the growth is 46.1% (inactive).
